PubChem BioAssay AID624330 (Southern Research Specialized Biocontainment Screening …, 2012)
Out of some 340,000 compounds screened, about 2,100 (0.62%) were called active.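 Rule for the calls: active = first-screen hits whose inhibition reached a set limit at any dose in the follow-up dose series; inconclusive = inhibition above the set first-screen limit but never retested; inactive = the rest.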 Only a sample is shown. Entries with a potency or affinity are not part of this list.

Target: Rac GTPase-activating protein 1 (Homo sapiens) (UniProt Q9H0H5)
Test: blockers of MgcRacGAP-driven Rac1 GTP hydrolysis – biochemical, ADP Hunter fluorescence, primary and confirmatory, confirmation (AID 624330);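 note: fluorescence reports GDP produced by GAP-driven GTP hydrolysis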
Settings: MgcRacGAP-stimulated Rac1 GTP hydrolysis, at 30 µM, active compounds read high, GST-tagged Rac1 F28L mutant substrate

Sequence of Rac GTPase-activating protein 1 (Homo sapiens) (Q9H0H5 whole entry, looked up): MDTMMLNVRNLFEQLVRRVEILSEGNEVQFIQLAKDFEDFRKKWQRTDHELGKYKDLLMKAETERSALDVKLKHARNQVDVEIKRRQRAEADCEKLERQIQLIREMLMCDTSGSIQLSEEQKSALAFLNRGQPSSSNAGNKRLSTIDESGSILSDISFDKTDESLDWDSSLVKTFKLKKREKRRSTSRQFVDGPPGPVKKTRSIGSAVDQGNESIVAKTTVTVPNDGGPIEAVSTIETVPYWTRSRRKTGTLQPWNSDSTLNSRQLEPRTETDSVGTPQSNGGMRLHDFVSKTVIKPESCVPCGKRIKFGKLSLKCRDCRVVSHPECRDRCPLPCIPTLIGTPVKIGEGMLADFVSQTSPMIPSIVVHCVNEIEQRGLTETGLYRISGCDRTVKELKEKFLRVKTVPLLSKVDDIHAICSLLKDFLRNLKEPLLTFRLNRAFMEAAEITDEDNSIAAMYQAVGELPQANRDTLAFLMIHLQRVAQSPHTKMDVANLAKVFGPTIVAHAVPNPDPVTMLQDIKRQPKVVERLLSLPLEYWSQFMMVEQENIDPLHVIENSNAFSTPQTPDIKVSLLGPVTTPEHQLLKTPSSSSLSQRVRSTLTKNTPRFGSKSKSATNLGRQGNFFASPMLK

inhibition, inactive:
CC(N=c1ccccn1C(=O)Nc1cccc(C(F)(F)F)c1)c1ccco1 (configuration not stated) 2.17%
O=C(CN1CCCCC1)NN(Cc1ccccc1)c1ccccc1 10.1%
CCN(CC(=O)NC(=O)NCc1ccccc1)Cc1ccccc1 3.08%
CC(C)(O)C(=O)NN(Cc1ccccc1)c1ccccc1 4.09%
CN1CCN(CC(=O)NN(Cc2ccccc2)c2ccccc2)CC1 31.6%
CCCc1cc(=O)[nH]c(SCC(=O)c2cc(C)n(CC3CCCO3)c2C)n1 (configuration not stated) 4.29%
Cc1ccc(S(=O)(=O)NC(C)C(=O)N2CCOCCOCCOCCOCC2)cc1 (configuration not stated) 9.08%
CCc1ccc(NC(=O)C2CCN(S(=O)(=O)c3ccc4c(c3)NC(=O)CO4)CC2)cc1 -14%
O=C1/C(=C/c2ccc([N+](=O)[O-])cc2)C=C(c2ccccc2)N1c1ccccc1 15.2%
Cn1c(=O)cc(-c2ccccc2)c2ccccc21 5.87%
COc1cc(/C=C2\C(=O)ON=C2c2ccccc2)cc(OC)c1OC 15%
CC(C)n1c2ccccc2c2cc([N+](=O)[O-])ccc21 10.7%
COc1cc(/C=C(/C(=O)O)c2ccc(-c3ccccc3)cc2)cc(OC)c1OC 7.82%
Cn1c(-c2ccccc2)cc(=O)c2ccccc21 12.4%
CC(=O)Nc1ccc(NC(=O)CSc2nnc(-c3cccs3)n2C)cc1 5.9%
O=C(/C=C/c1cccc([N+](=O)[O-])c1)NCc1ccccc1 2.96%
CCCCOc1cccc(/C=C(\C#N)C(=O)NC2CC2)c1 4.72%
CC(C)(C)OC(=O)C[C@@H]1C/C=C\C[C@@H](CC(=O)N[C@H](CO)Cc2ccccc2)C(=O)N2CCC[C@@H]2COC1=O 4.93%
CN(CCO)c1ncnc2c1sc1nc(N3CCOCC3)c3c(c12)CCC3 13.9%
O=C(CCl)N(c1ccccc1)c1ccccc1 5.65%
Cc1cc(C(=O)NNC(=O)C2CCCC2)c(C)o1 4.19%
Cc1cnc(NC(=O)c2cccs2)s1 0.1%
NC(=O)C[C@H](N)c1cn([C@@H](CC(N)=O)C(=O)N2CCNCC2)nn1 -0.03%
CN(CC1CCCN(CCc2ccc(Cl)cc2)C1)C(=O)C(=O)c1ccco1 (configuration not stated) 6.85%
Cc1ccn2cc(C(=O)N3CCN(c4cnn(-c5ccccc5)c(=O)c4Cl)CC3)nc2c1 2.32%
O=C(NCc1ccccc1)NS(=O)(=O)c1ccccc1Cl 2.6%
CCCCCCCCCCCCCCCC[N+](C)(C)CC 18.7%
CCCCCCCCCCCCCCCC[N+](C)(C)CCl 15.1%
COc1ccc(CNC(=O)C(C)N(Cc2ccco2)C(=O)c2snc(C(N)=O)c2N)cc1 (configuration not stated) -8.32%
COc1ccc(C2CC(c3ccc4ccccc4c3)=NN2C(=O)CSc2ncccn2)cc1 (configuration not stated) 7.23%
C=CCNCC(=O)N1N=C(c2ccc3ccccc3c2)CC1c1ccc(OC)cc1 (configuration not stated) 6.55%
CN(C)CC1CCC/C(=C\c2ccc(OC(=O)c3ccc(Cl)cc3)cc2)C1=O (configuration not stated) 2.37%
COc1ccc(CCNC(=O)CCOc2ccc(C(C)(C)C)cc2)cc1OC 3.35%
CC(=O)Nc1nnc(S(N)(=O)=O)s1 1.42%
Cc1ccc(-c2nnc(NC(=O)c3ccco3)s2)cc1 6.39%
Cc1nnc(NC(=O)c2ccco2)s1 4.57%
CC(=O)Nc1nnc(C)s1 9.89%
CC(C)c1ccc(CNC(=O)C(=O)NCC2CCCO2)cc1 (configuration not stated) 14.8%
Cc1cc(NS(=O)(=O)c2ccc(NC(=O)COc3ccccc3[N+](=O)[O-])cc2)no1 7.5%
CN(C)CCC1Sc2ccccc2Oc2ccccc21 (configuration not stated) 17.5%
CC1c2ccccc2SC(CCCN(C)C)c2ccccc21 (configuration not stated) 5.84%
Cc1onc(-c2c(F)cccc2Cl)c1C(=O)NCc1cccs1 5.78%
COc1ccc(S(=O)(=O)N(C)CC(=O)NCCC2=CCCCC2)cc1 4.26%
O=[N+]([O-])c1ccc2oc(/C=C/c3ccc(O)cc3)nc2c1 13.2%
O=c1[nH]c(/C=C\c2cccc(O)c2)nc(O)c1[N+](=O)[O-] 13.1%
NS(=O)(=O)c1ccc(NC(=S)NNC(=O)c2ccc(Br)o2)cc1 4.44%
COc1ccc(Cl)cc1NC(=O)CN(C)CC(=O)Nc1ccc(Br)cc1 3.57%
O=C(NN1C(=O)/C(=C\c2cccnc2)SC1=S)c1ccco1 13.7%
CCOc1ccc(NC(=O)CSc2nnc(C3CC3)n2C)cc1S(=O)(=O)N1CCCCC1 8.28%
COc1ccc(Br)cc1CN1CCN(C(=O)c2ccc(OC)c(OC)c2)CC1 21%
COc1ccccc1C(=O)N1CCN(C(=O)c2ccncc2)CC1 1.76%
COc1ccccc1N1CCN(C(=O)c2ccncc2)CC1 -0.56%
COc1ccc(OC)c(CN2CCN(C(=O)c3ccc(F)cc3)CC2)c1 25%
CCCCOc1ccc(/C=C/C(=O)N(CC)CC(=O)Nc2ccc3c(c2)OCCO3)cc1OC 11.7%
C/C(Cn1nc([N+](=O)[O-])cc1C)=N\NC(=O)COc1ccc(Cl)cc1Cl 6.26%
Cc1ccccc1NC(=O)c1c(C)nn(-c2ccccc2)c1Cl 8.16%
O=C(CSc1ncccn1)NCC1CCCO1 (configuration not stated) 4.06%
COc1cc(/C=N/Nc2nc3ccccc3[nH]c2=O)ccc1O 15.8%
COc1cc(/C=N\Nc2nc3ccccc3[nH]2)cc(OC)c1OC 29%
COc1cc(OC)c(OC)cc1/C=N/Nc1nc2ccccc2[nH]1 12.8%
COc1ccc(O)c(/C=N/Nc2nc3ccccc3[nH]2)c1 1.94%
COc1ccc(NC(=O)c2c(C)nn(Cc3ccccc3)c2Cl)cc1S(=O)(=O)N1CCOCC1 2.08%
Cc1ccc(S(=O)(=O)N2CCC(C(=O)OC(C)C(=O)N3CCOCC3)CC2)cc1 (configuration not stated) 4.25%
CCc1ccc(NC(=O)c2n[nH]c(=O)c3ccccc23)cc1 2.23%
COc1ccc(N2CCN(C(=O)CCN3C(=O)C4C5C=CC(C5)C4C3=O)CC2)cc1 (configuration not stated) 10.9%
CCn1cc(CNC(=O)C2CCC(=O)N(CCc3cccc(F)c3)C2)cn1 (configuration not stated) 4.69%
CCCNC(=O)COC(=O)C1CCN(S(=O)(=O)c2ccc3c(c2)OCCO3)CC1 2.29%
COc1ccccc1CC(=O)NCC1CCCO1 (configuration not stated) 14.3%
O=C(CSCSCC(=O)NCC1CCCO1)NCC1CCCO1 (configuration not stated) 9.35%
O=C(CN1CCN(c2ccc(F)cc2)CC1)NCC1CCCO1 (configuration not stated) 12.3%
O=C(CCCC(=O)NCC1CCCO1)NCC1CCCO1 (configuration not stated) 7.04%
Cc1cccc(C(C)C)c1NC(=O)Cc1ccc(S(=O)(=O)N2CCOCC2)s1 6.93%
COCCC(=O)N1CCCC(CCC(=O)NCc2ccc(F)c(F)c2)C1 (configuration not stated) 4.17%
COc1ccc2nc3cc([N+](=O)[O-])ccc3c(NNc3ccc([N+](=O)[O-])cc3)c2c1 1.37%
COc1cc2c(cc1OC)-c1cc(NC3CC3)nc(=O)n1CC2 3.36%
Cc1ccc(NC(=O)c2csc(-c3ccccc3)c2C)cc1 9.66%
CCOC(=O)c1c(C)[nH]c(C(=O)CN2CCOCC2)c1C 2.51%
CCOC(=O)c1c(C)[nH]c(C(=O)N2CCN(CC)CC2)c1C 2.01%
COC(=O)c1cc(OC)c(OC)cc1NC(=O)c1cc(OC)cc(OC)c1 -0.7%
CCOc1ccccc1N1CCN(Cc2ccco2)CC1 14.9%
CCOc1ccccc1N1CCN(C(=O)CC(C)(C)C)CC1 -0.74%
CCC(=O)c1cn(CC(=O)Nc2cc(C)ccc2C)c2ccccc12 13.6%
O=C(CNC(=O)c1ccc(Br)o1)NNC(=O)c1ccccc1O 6.63%
COc1cc(CC(=O)Nc2ccc(N3CCOCC3)cc2)cc(OC)c1OC 4.24%
CCOc1c(Cl)cc(CNc2ccc(N3CCCC3)cc2)cc1OC 36.9%
CCOc1cc(CNc2ccc(Br)cc2)cc(Br)c1OCC(=O)NC(C)(C)C -3.09%
COc1cc(CNc2ccc(N3CCCC3)cc2)cc(Cl)c1OC 1.89%
CCOc1cc(CNc2ccccc2)cc(Br)c1OCC(=O)NC(C)(C)C 6.03%
CCOc1cc(CNc2ccc3c(c2)OCCO3)cc(Br)c1OCC 30%
CCOc1cc(C(=O)Nc2ccc(N3CCOCC3)cc2)cc(Br)c1OC 2.59%
CCOc1cc(CNc2ccc3c(c2)OCCO3)cc(Br)c1OC 23.8%
COCCNC(=O)/C(C#N)=C/c1ccc(O)cc1 15.1%
CC(C)CCc1noc(CN2CCC(C(=O)N3CCOCC3)CC2)n1 7.77%
Cc1cccc(C2NS(=O)(=O)N=C2N)c1 (configuration not stated) 4.81%
NC(=O)c1c(NC(=O)C2c3ccccc3Oc3ccccc32)sc2c1CCCCC2 10.9%
Oc1c(C=C2N=c3ccccc3=N2)sc(=S)n1-c1ccc2ccccc2c1 9.34%
O=C(CN(c1ccccc1)S(=O)(=O)c1ccccc1)Nc1ccc(F)cc1 -5.62%
